Measurements: the supplement of paper PMC3334620
Whole data set: some 33,000 sequences, median “E-score (-0.5 to 0.5)” near -0.012, cut for the highest 2% near 0.27. This excerpt belongs to a sample that is enriched for the highest values.

Target: T1, Vhr1 (UniProt P40522)
T1 sequence: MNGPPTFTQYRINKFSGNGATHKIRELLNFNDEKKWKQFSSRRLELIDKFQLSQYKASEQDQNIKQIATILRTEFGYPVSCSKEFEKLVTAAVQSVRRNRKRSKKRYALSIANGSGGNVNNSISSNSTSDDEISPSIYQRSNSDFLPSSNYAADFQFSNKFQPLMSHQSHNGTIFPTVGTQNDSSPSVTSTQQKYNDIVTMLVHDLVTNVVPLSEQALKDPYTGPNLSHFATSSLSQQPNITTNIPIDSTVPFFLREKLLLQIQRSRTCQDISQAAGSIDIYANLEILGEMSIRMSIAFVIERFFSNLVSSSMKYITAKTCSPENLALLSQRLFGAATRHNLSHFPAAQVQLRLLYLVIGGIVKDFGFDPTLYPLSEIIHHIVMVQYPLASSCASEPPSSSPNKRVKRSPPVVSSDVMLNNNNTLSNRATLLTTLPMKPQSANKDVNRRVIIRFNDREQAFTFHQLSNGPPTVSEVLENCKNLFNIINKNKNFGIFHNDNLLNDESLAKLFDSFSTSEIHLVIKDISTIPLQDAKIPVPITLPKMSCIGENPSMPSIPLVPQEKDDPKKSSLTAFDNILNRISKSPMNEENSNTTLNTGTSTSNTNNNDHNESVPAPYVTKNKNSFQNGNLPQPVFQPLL
Experiment: PBM E-score (8-mer binding enrichment) (E-score (-0.5 to 0.5)); higher = stronger / more preferred TF binding
Conditions: protein concentration: 200 nM; construct: GST-full length
Experimental: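 Universal 'all 10-mer' protein binding microarrays (Agilent AMADID 015681) probed with GST-tagged S. cerevisiae TFs (full-length or DBD) made by in vitro transcription/translation (PURExpress), about 100-200 nM. Bound TF was detected with fluorescent anti-GST. Each ungapped 8-mer (which stands for itself and its reverse complement) is scored by the PBM enrichment score (E-score), a modified Wilcoxon-Mann-Whitney statistic from -0.5 to +0.5, computed with the Universal PBM Analysis Suite. Scale: above 0.35 generally sequence-specific binding.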

Sequence	PBM E-score
GGATCCGA	-0.0296
AATAAAGC	-0.176
GTTCACTA	-0.133
GCAGCGAC	0.167
CCAATGAA	-0.18
GTGACTTA	0.259
CGAGTCCG	0.286
CACTCATC	0.137
CGTCGCGA	0.181
GACTCATC	0.452
ATGTATCA	0.267
CGTTTTTC	-0.141
CCTCGCCG	-0.118
CACCTAGA	-0.0265
TCATAACA	0.272
CCTCATCG	0.0284
ACTCGCTC	0.282
CAGTGTGA	0.285
CATACCCC	0.105
ACTCTCAC	0.115
CACAATGC	0.132
AAGTCACA	0.246
AAAAGCCA	-0.0583
GCCCGCCA	0.13
CGACTAAA	0.0758

Sequence	PBM E-score
CATTTGAA	-0.0815
ACTGCAGA	-0.0788
GCAATGAC	0.103
CCACTCGA	0.0905
ATGCATGC	-0.0419
CCCGATGA	0.273
CAATCAGC	0.193
CATAGTCA	0.37
CGCGAGTC	0.355
TCTTCACA	0.0437
ACTCGCTG	0.0751
AATGATCA	0.0798
GCATTGAA	-0.0212
CCGAGAGC	-0.0932
GTACTTCA	0.114
ACTACACG	0.221
AACCAGAC	-0.00075
AATCCACC	0.154
CGTCATCC	0.0455
ATGACCCA	0.362
GACTACTA	0.328
AAGATTAC	-0.0671
ACCAGTCC	-0.0311
AATCATAG	0.329
ATGCTGGA	-0.001

Sequence	PBM E-score
AACTAGAA	-0.115
CCGAATGA	0.166
CGTGACCC	0.141
GGAGTCAA	0.354
GACTCGTA	0.327
AGTACACA	0.284
AATCACGG	0.259
AATGTTGA	0.043
GCGACCCC	0.0605
CGAGTCAG	0.429
GCAGTCCC	0.106
GCTCAGTA	-0.0102
CGTGACGA	0.00499
CAGACTCA	0.27
CAGCAAGA	-0.0328
CACGGCGG	0.102
TACTACTA	0.208
TCAGTCAA	0.114
GGCCAGGA	-0.105
ATCACACG	0.102
ACCATGAG	0.0389
CTGTGTGA	0.306
ACTGACCC	0.0589
AACGCGTC	-0.137
CATTCAGA	0.0364

Sequence	PBM E-score
CCCTACTC	-0.067
CATGAATC	0.31
CGTCACGA	0.00392
ACAGGTTG	0.0217
GCGTGTGA	0.104
ACTATATA	0.274
AACTGGGT	-0.041
GCTGGCGA	-0.0575
ACTAGTCC	0.133
AACTACTC	0.19
GCAATGGA	-0.128
ATGAGTTC	0.00071
AATAGTCT	-0.0519
AATGATTG	0.199
GAAGCACA	-0.00604
ACAGTGGG	-0.133
AATGATTC	0.406
CAGTACCG	0.0537
GGAAGTCC	-0.212
CAGGGTGA	0.114
CGTCACAA	-0.0394
AGGTTCAA	0.0239
GGTCGCAC	0.0284
ATACTGTG	0.0981
ACAGTCAA	0.0811

Sequence	PBM E-score
CCCCCTCG	-0.242
ATATAGAA	0.11
AAACACTA	0.0776
AATAGGGC	-0.124
ACTATCAT	0.251
ATATTATG	0.324
ACGAGTCG	0.322
CTCATGAA	0.0223
AATCTCTC	-0.0867
ATTCGGTG	0.106
AAGACTCG	0.0518
ACACTATA	0.152
CGTCAGGA	-0.0893
ACTGATCC	0.0497
CAGTCGAC	0.197
TAGAGGGA	-0.0999
TAATCAGA	0.146
CGATAGGA	0.129
AGTGACGA	0.139
ATCCCCAC	0.122
ATTACTCA	0.29
AATAGGCA	0.0547
GGAATGCA	0.0844
ATGCTCAA	-0.0744
CGACTAAC	0.303

Sequence	PBM E-score
CGTCCTAA	0.0547
ACCGACTG	0.177
CACTATGA	0.173
AGCTTCTA	-0.278
AATCACCT	0.312
GGTGATTA	0.285
TGACAGCA	0.127
ATAGGCAA	-0.246
GTTCATTA	-0.0167
ACACACAT	0.275
ACGCACAT	0.0403
GTAACCAA	0.103
GGGATGAA	-0.00977
GGAATCCC	0.034
AAATCATT	-0.011
AGTCACGC	0.426
CAACATGG	0.0395
AATTCACG	-0.0883
CATACCCA	0.271
ACATGTGG	0.278
AGAGTTTG	0.0245
GGTCAGGA	0.0179
ACTATGTC	0.091
CCGGAGTC	0.421
CTTGCCCA	-0.177

Sequence	PBM E-score
AGTGATAC	0.237
AATGAGTG	0.157
AGTAGTGA	0.106
GACCACGC	0.148
GTGGGGTA	0.22
AGAGTCCC	-0.205
CATGATAA	0.108
AGCTCCCT	-0.235
CACGACTA	0.209
ATCGACGG	0.0804
ACTACTAA	0.0623
AAAGCGTA	-0.183
GCACTCAC	-0.0104
GATAGTAA	0.0876
ACGGTCAT	0.156
CATGCATC	0.28
ATCTAAAA	0.0219
GAAGGATC	-0.0379
CTTACCCC	-0.156
GACGAGTC	0.276
ATGAGTAG	0.189
CCCTTAAC	-0.168
